Reference: PubChem BioAssay (EPA / NIEHS)
Records with an inconclusive call do not appear. The source holds several records for some structures; these can differ, active in one and inactive in another. Active and inactive are the calls of the source. The calls were made as follows, unless noted: active = hit-call score of the fitted dose curve at least 0.9, where 1 is the maximum; inactive = score below 0.9.

Key:
[1] = read-out: Macrophage colony-stimulating factor (MCSF), CSF1 (gene 1435); assay: BSK_LPS_MCSF: BioMAP Diversity Plus: LPS Assay for Macrophage colony-stimulating factor (MCSF) Biomarker Activity (AID 2283083); conditions: primary human HUVEC with PBMC; actives raise or lower the signal
Summary of the method: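 ELISA readout of M-CSF after 24 h compound exposure in a human endothelial/PBMC co-culture. Activity, in either direction, is fitted relative to DMSO vehicle.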

[2] = read-out: Tissue Factor, F3 (gene 2152); assay: BSK_LPS_TissueFactor: BioMAP Diversity Plus: LPS Assay for Tissue Factor Biomarker Activity (AID 2283084); conditions: primary human HUVEC with PBMC; actives raise or lower the signal
Summary of the method: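 ELISA signal for cell-surface Tissue Factor (CD142) was read 24 h after compound dosing of an LPS-stimulated human endothelial–PBMC primary co-culture. Gain or loss of signal was scored relative to DMSO.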

[3] = read-out: Tumor necrosis factor (Homo sapiens) (UniProt P01375); assay: BSK_LPS_TNFa: BioMAP Diversity Plus: LPS Assay for Tumour Necrosis Factor alpha (TNFa) Biomarker Activity (AID 2283085); conditions: primary human HUVEC with PBMC; actives raise or lower the signal
Summary of the method: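 Human umbilical vein endothelial cells co-cultured with PBMC were exposed to test chemical and TNFa measured by ELISA 24 h after dosing. Bidirectional curve fitting was done relative to DMSO as negative control and baseline.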

[4] = read-out: Vascular cell adhesion molecule 1 (VCAM1), VCAM1 (gene 7412); assay: BSK_LPS_VCAM1: BioMAP Diversity Plus: LPS Assay for Vascular cell adhesion molecule 1 (VCAM1) Biomarker Activity (AID 2283086); conditions: primary human HUVEC with PBMC; actives raise or lower the signal
Summary of the method: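 Human umbilical vein endothelial cells co-cultured with peripheral blood mononuclear cells under LPS stimulation were exposed to test chemical for 24 h. VCAM-1 levels were then measured by ELISA, with bidirectional curve fitting relative to DMSO as negative control and baseline.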

[5] = read-out: CD38, CD38 (gene 952); assay: BSK_SAg_CD38: BioMAP Diversity Plus: SAg Assay for CD38 Biomarker Activity (AID 2283087); conditions: primary human HUVEC with PBMC; actives raise or lower the signal
Summary of the method: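 Fluorescence ELISA of cell-surface CD38 served as the read-out, with either increase or decrease fitted against DMSO controls. Cells were a human umbilical vein endothelium plus PBMC co-culture under SEB/TSST-1 stimulation, measured 24 h after dosing.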

[6] = read-out: CD40, CD40 (gene 958); assay: BSK_SAg_CD40: BioMAP Diversity Plus: SAg Assay for CD40 Biomarker Activity (AID 2283088); conditions: primary human HUVEC with PBMC; actives raise or lower the signal
Summary of the method: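 Compounds were dosed onto a human primary endothelial–PBMC co-culture, and after 24 h CD40 was quantified by ELISA using a fluorescence signal. Activity in either direction was fitted relative to DMSO.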

[7] = read-out: CD69, CD69 (gene 969); assay: BSK_SAg_CD69: BioMAP Diversity Plus: SAg Assay for CD69 Biomarker Activity (AID 2283089); conditions: primary human HUVEC with PBMC; actives raise or lower the signal;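 as to AC50: cell surface CD69 protein quantified by ELISA with fluorescence detection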
Summary of the method: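 ELISA, fluorescence read-out: CD69 on human umbilical vein endothelial cell + PBMC co-culture, 24 h post-dosing. Gain or loss of signal fitted bidirectionally against DMSO baseline.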

[8] = read-out: Monocyte Chemoattractant Protein-1 (MCP1), CCL2 (gene 6347); assay: BSK_SAg_MCP1: BioMAP Diversity Plus: SAg Assay for Monocyte Chemoattractant Protein-1 (MCP1) Biomarker Activity (AID 2283090); conditions: primary human HUVEC with PBMC; actives raise or lower the signal
Summary of the method: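 MCP-1 levels in the endothelial–PBMC SAg co-culture were quantified by ELISA at 24 h post-dosing; both increases and decreases versus DMSO scored. Cytotoxicity monitored by SRB total protein in parallel cultures.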

[9] = read-out: E-selectin (Homo sapiens) (UniProt P16581); assay: BSK_SAg_Eselectin: BioMAP Diversity Plus: SAg Assay for Eselectin Biomarker Activity (AID 2283091); conditions: primary human HUVEC with PBMC; actives raise or lower the signal
Summary of the method: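 Co-culture: HUVEC + PBMC. Dose compound; 24 h. ELISA for E-selectin. Bidirectional fit vs DMSO.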

[10] = read-out: Monokine induced gamma interferon (MIG), CXCL9 (gene 4283); assay: BSK_SAg_MIG: BioMAP Diversity Plus: SAg Assay for Monokine induced gamma interferon (MIG) Biomarker Activity (AID 2283092); conditions: primary human HUVEC with PBMC; actives raise or lower the signal
Summary of the method: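 ELISA readout of MIG/CXCL9; primary human umbilical vein endothelial cells co-cultured with peripheral blood mononuclear cells; 24 h post-dose; gain/loss fit vs DMSO baseline.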

[11] = BSK_SAg_PBMCCytotoxicity: PBMC Cytotoxicity Assessment in the BioMAP Diversity Plus: SAg Assay (AID 2283093); conditions: primary human HUVEC with PBMC;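 also: PBMC viability measured as Alamar Blue reduction fluorescence at 546/580 nm; fitted both ways against DMSO so a hit may be loss or gain of signal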;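 as to AC50: PBMC superantigen activated with SEB plus TSST-1 one hour after compound addition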
Summary of the method: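 Compound added to 75,000 PBMC/well for 1 h; SEB and TSST-1 then added at 20 ng/mL final each; 90 h incubation; Alamar Blue 6 h; read 546/580 nm ex/em. Activity fitted bidirectionally relative to DMSO baseline.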

[12] = read-out: Interleukin-8 (IL8), CXCL8 (gene 3576); assay: BSK_SAg_IL8: BioMAP Diversity Plus: SAg Assay for Interleukin-8 (IL8) Biomarker Activity (AID 2283094); conditions: primary human HUVEC with PBMC; actives raise or lower the signal
Summary of the method: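 Human umbilical vein endothelial cells co-cultured with peripheral blood mononuclear cells; IL-8 measured by ELISA 24 h after chemical dosing. Bidirectional concentration-response fitting used DMSO as negative control and activity baseline.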

[13] = BSK_SAg_Proliferation: Cell Proliferation Assessment in the BioMAP Diversity Plus: SAg Assay (AID 2283095); conditions: primary human HUVEC with PBMC;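 also: relative cell number as total protein by SRB absorbance in sub-confluent culture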
Summary of the method: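 Human umbilical vein endothelial cells co-cultured with peripheral blood mononuclear cells; total protein measured by sulforhodamine B staining (0.1% SRB after 10% TCA fixation), absorbance at 560 nm, at 96 h. Bidirectional fit against DMSO baseline.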

[14] = BSK_SAg_SRB: Viability Assessment in the BioMAP Diversity Plus: SAg Assay (AID 2283096); conditions: primary human HUVEC with PBMC;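 also: cells read one day after compound addition; hits may be either gain or loss of signal compared with DMSO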
Summary of the method: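 Total protein by sulforhodamine B staining, 24 h after dosing, in HUVEC–PBMC co-culture; DMSO-referenced bidirectional fitting.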

[15] = target: human CYP19A1, CYP19A1 (gene 1588) (UniProt P11511); assay: NVS_ADME_hCYP19A1: NovaScreen (NVS) CYP450-related Enzyme Activity (ADME) Assay for human CYP19A1 (AID 2283098; active = hit-call score of the fitted dose curve at least 0.9, where 1 is the maximum)
Chain of human CYP19A1, CYP19A1 (gene 1588) (P11511 whole entry, looked up): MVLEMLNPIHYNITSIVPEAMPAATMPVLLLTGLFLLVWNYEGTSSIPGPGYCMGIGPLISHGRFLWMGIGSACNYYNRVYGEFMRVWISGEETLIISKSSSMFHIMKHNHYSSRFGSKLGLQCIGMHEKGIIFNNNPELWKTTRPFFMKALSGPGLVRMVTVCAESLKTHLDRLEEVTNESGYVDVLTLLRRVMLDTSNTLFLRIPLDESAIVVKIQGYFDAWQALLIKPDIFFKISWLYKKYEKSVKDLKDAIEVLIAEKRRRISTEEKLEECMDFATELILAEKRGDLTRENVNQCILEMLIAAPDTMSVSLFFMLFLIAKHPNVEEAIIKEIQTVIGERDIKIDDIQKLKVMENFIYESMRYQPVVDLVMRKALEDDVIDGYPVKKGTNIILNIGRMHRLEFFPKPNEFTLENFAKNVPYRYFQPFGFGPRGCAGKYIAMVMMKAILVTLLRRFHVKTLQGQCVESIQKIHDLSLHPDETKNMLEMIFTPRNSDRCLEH
Summary of the method: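 Biochem, cell-free; recombinant enzyme + specific substrate; fluorescence intensity at 0.5 h post-dose; 10 uM duplicate primary, conc. series for actives; acetonitrile = negative control/baseline; positive and negative controls on every plate.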

[16] = target: human CYP1A1, CYP1A1 (gene 1543) (UniProt P04798); assay: NVS_ADME_hCYP1A1: NovaScreen (NVS) CYP450-related Enzyme Activity (ADME) Assay for human CYP1A1 (AID 2283100; active = hit-call score of the fitted dose curve at least 0.9, where 1 is the maximum)
Chain of human CYP1A1, CYP1A1 (gene 1543) (P04798 whole entry, looked up): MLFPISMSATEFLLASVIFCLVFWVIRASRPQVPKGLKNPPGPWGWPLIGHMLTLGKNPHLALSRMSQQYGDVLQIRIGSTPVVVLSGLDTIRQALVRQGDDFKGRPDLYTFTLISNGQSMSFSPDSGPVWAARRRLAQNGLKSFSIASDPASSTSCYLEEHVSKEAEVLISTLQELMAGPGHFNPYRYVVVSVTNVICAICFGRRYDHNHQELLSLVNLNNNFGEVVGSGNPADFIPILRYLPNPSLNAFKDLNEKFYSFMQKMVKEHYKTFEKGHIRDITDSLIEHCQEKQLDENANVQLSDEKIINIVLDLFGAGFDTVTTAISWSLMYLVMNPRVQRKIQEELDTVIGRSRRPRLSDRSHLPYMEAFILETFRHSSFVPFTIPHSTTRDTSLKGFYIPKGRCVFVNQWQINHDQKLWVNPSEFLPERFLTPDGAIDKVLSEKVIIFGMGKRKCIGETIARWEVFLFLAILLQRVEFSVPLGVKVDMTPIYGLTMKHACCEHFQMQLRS
Summary of the method: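 Recombinant hCYP1A1 + fluorogenic substrate, cell-free; 1 h; fluorescence read. Single-point 10 uM (duplicate) → concentration series, max 20 uM. Acetonitrile negative control.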

[17] = target: human CYP1A2, CYP1A2 (gene 1544) (UniProt P05177); assay: NVS_ADME_hCYP1A2: NovaScreen (NVS) CYP450-related Enzyme Activity (ADME) Assay for human CYP1A2 (AID 2283102; active = hit-call score of the fitted dose curve at least 0.9, where 1 is the maximum;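 also: fluorescence from turnover of a fluorogenic substrate by recombinant insect-cell CYP1A2; potency for inhibition since loss of fluorescence marks reduced CYP1A2 activity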)
Chain of human CYP1A2, CYP1A2 (gene 1544) (P05177 whole entry, looked up): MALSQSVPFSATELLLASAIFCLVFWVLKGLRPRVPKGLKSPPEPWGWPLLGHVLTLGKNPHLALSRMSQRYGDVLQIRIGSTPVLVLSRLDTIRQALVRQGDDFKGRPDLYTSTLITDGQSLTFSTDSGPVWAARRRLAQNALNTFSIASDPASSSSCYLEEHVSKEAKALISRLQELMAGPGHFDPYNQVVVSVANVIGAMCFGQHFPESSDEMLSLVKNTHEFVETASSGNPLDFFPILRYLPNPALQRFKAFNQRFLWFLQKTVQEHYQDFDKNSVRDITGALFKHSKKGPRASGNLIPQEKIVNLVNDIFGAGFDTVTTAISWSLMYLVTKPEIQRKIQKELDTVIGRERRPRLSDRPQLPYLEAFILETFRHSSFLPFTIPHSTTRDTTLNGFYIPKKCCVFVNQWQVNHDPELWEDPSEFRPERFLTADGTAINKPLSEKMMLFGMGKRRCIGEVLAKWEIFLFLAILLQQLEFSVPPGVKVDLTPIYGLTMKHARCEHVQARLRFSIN
Summary of the method: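 rec. hCYP1A2 (insect cells), cell-free; fluorogenic substrate; 0.5 h; FI read. Baseline = acetonitrile; signal loss = inhibition. 10 uM duplicate primary → conc. series for actives.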

[18] = target: human CYP2B6, CYP2B6 (gene 1555) (UniProt P20813); assay: NVS_ADME_hCYP2B6: NovaScreen (NVS) CYP450-related Enzyme Activity (ADME) Assay for human CYP2B6 (AID 2283101; active = hit-call score of the fitted dose curve at least 0.9, where 1 is the maximum)
Chain of human CYP2B6, CYP2B6 (gene 1555) (P20813 whole entry, looked up): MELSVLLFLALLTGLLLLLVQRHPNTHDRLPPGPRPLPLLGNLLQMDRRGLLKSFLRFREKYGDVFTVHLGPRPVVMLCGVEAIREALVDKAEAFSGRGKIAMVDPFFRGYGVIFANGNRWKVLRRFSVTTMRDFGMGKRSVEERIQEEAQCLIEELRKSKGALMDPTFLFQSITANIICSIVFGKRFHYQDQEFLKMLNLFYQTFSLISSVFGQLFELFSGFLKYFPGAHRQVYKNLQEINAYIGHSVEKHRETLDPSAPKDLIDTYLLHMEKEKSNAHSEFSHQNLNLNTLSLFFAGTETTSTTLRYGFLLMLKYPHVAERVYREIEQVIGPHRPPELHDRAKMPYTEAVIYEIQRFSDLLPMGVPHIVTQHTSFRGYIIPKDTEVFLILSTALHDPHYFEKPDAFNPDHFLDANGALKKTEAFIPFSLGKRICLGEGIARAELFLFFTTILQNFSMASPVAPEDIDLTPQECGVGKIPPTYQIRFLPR
Summary of the method: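 Fluorescence-based enzyme activity of recombinant human CYP2B6, measured 1 h post-dose against acetonitrile vehicle baseline. Screened at a single concentration of 10 uM in duplicate before concentration-response follow-up.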

Measured: AC50

Chain of Tumor necrosis factor (Homo sapiens) (P01375 whole entry, looked up): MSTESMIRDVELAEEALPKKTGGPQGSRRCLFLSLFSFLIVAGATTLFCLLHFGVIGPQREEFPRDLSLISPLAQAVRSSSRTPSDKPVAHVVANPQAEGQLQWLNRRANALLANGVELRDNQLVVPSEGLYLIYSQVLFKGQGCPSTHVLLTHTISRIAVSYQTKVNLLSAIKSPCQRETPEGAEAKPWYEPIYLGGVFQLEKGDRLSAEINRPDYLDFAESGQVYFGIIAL
Chain of E-selectin (Homo sapiens) (P16581 whole entry, looked up): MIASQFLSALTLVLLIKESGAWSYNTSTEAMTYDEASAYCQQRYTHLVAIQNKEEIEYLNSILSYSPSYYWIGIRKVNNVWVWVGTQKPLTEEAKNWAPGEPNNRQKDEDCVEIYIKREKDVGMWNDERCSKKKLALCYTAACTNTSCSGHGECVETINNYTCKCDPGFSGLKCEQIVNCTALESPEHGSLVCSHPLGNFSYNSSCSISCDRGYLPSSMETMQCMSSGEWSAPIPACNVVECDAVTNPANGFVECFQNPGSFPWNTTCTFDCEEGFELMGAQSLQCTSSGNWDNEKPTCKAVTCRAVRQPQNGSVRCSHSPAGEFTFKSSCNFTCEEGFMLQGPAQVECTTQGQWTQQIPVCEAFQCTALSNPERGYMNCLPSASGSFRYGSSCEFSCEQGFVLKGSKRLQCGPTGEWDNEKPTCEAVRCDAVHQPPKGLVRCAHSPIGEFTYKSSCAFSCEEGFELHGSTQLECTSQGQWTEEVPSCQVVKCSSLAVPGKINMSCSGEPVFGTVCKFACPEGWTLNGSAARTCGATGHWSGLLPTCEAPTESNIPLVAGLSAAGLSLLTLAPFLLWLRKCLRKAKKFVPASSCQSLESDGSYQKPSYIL

OC1CCCCC1
not listed: [15] | [16] | [17] | [18]
inactive: all other assays above

CCC(=C(c1ccc(O)cc1)c1ccc(OCCN(C)C)cc1)c1ccccc1
active: [1] 7.5 µM | [2] 13 µM | [3] 13.6 µM | [4] 12.6 µM | [5] 8.38 µM | [6] 11.1 µM | [7] 9.48 µM | [8] 11.1 µM | [9] 18.7 µM | [10] 13.2 µM | [11] 7.32 µM | [12] 10.2 µM | [13] 5.91 µM | [14] 8.31 µM

CC(C)CCCCCCOC(=O)CCCCC(=O)OCCCCCCC(C)C
not listed: [15] | [16] | [17] | [18]
inactive: all other assays above

CCCCCCCCCCCCc1ccccc1S(=O)(=O)O
not listed: [15] | [16] | [17] | [18]
inactive: all other assays above

C=C(C)C(=O)OCCC(F)(F)C(F)(F)C(F)(F)C(F)(F)C(F)(F)C(F)(F)F
inactive: [1] | [2] | [3] | [4] | [5] | [6] | [7] | [8] | [9] | [10] | [12] | [13] | [14] | [15]
active: [13] 11.2 µM

CC(C)(C)c1cc(C(C)(C)C)c(O)c(C(C)(C)C)c1
active: [2] 20 µM
not listed: [11] | [15] | [16] | [17] | [18]
inactive: all other assays above

O=C(OCCOCCOC(=O)c1ccccc1)c1ccccc1
active: [3] 3.97 µM | [17] 1.71 µM
not listed: [15] | [18]
inactive: all other assays above

C#C[C@]1(O)CC[C@H]2[C@@H]3CCC4=CC(=O)CC[C@@H]4[C@H]3CC[C@@]21C
active: [1] 6.38 µM | [3] 4.11 µM | [4] 8.21 µM | [5] 7.1 µM | [6] 5.45 µM | [8] 5.76 µM | [14] 7.46 µM
inactive: [2] | [7] | [9] | [10] | [11] | [12] | [13]

CCCCC(CC)COC(=O)CCCCC(=O)OCC(CC)CCCC (centres undefined)
active: [3] 3.97 µM
not listed: [15] | [16] | [17] | [18]
inactive: all other assays above

NCC(F)(F)C(F)(F)C(F)(F)C(F)(F)C(F)(F)C(F)(F)C(F)(F)F
inactive: [1] | [2] | [3] | [4] | [5] | [6] | [7] | [8] | [9] | [10] | [12] | [13] | [14]
active: [13] 43.6 µM

Cc1cc(C)c(O)c(C)c1
active: [3] 0.352 µM
not listed: [11] | [15] | [16] | [17] | [18]
inactive: all other assays above

CCc1ccc(CCOc2ccc(CC3SC(=O)NC3=O)cc2)nc1 (centres undefined)
active: [13] 7.06 µM
not listed: [15] | [16] | [17] | [18]
inactive: all other assays above

CCCOc1sc(C(=O)N2CCC(c3cc(CN)ccc3F)CC2)c(C)c1Br
inactive: [16]
active: [1] 10.7 µM | [2] 13.1 µM | [3] 13.4 µM | [4] 7.57 µM | [5] 6.1 µM | [6] 9.53 µM | [7] 8.27 µM | [8] 8.39 µM | [9] 6.75 µM | [10] 11.9 µM | [11] 6.22 µM | [12] 7.78 µM | [13] 5.11 µM | [14] 6.68 µM | [18] 8.64 µM | [17] 5.25 µM

CCCCCCC(=O)O
not listed: [15] | [16] | [17] | [18]
inactive: all other assays above

c1ccc2c(c1)ccc1ccccc12
not listed: [15] | [16] | [17] | [18]
inactive: all other assays above
